Laboratory results as given in PubChem BioAssay (NCI).
This is part of a sample that, as a whole, favours compounds with a hit. Of some 83,000 tested, about 20% had one in any assay.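 The test compound was applied at a single concentration to cells in 96-well plates for 48 hours, and percent growth was recorded.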 Active and inactive are the calls of the source. How the source made its calls: active means growth percent below 10; inactive means the rest.

tested on: HL-60(TB) leukemia; test: NCI-60 one-dose screen, 48 h (100 = growth as untreated, 0 = no growth, -100 = all killed); details: 10 µM unless noted

| SMILES | growth |
| --- | --- |
| CCCCCCCCCCCCCCCCCCOc1ccc(CC(=O)OCC[N+](C)(C)C)cc1 | 2.32% (active) |
| Cc1cc2c(cc1C)N(C(=O)CCl)CCN2C(=O)CCl | -41.3% (active) |
| CCOC(=O)CN(c1sc(C)c(C)c1C(=O)OCC)S(=O)(=O)c1ccc(C)cc1 | 94.2% (inactive) |
| COC1=CC(c2ccc[nH]2)=N/C1=C\c1[nH]c(C)c(CC(=O)OCc2ccccc2)c1CCC(=O)OCc1ccccc1 | -31.1% (active) |
| Cc1cnc(/C=N\NC(N)=S)c2cccc(N)c12 | -29.7% (active) |
| CN(CCCCCl)P(=O)(OCc1ccc([N+](=O)[O-])o1)C(F)(F)c1ccc(CC(=O)NC[C@@H](O)/C=C\[C@@H](O)[C@H](CO)Cc2ccccc2)cc1 (stereo not given in full) | 80.3% (inactive) |
| C=C1CC[C@@H]2C(C)(C)[C@H](O)CC[C@@]2(C)[C@@H]1COc1ccc2ccc(=O)oc2c1 | 46.4% (inactive) |
| Cc1c(C(=O)N[C@@H](Cc2ccccc2)C(=O)C(=O)NCc2ccc(F)cc2)[nH]c2ccccc2c1=O | 96.8% (inactive) |
| COc1ccc(-c2cnoc2-c2ccc(OC)cc2O)cc1 | 26.4% (inactive) |
| CC(=O)Nc1ccc(NC(C)=O)c2c1C(=O)c1ccccc1C2=O | 154% (inactive) |
| CCOC(=O)c1c(-c2ccc(O)cc2)c(C#N)c2c(C#N)c(N)nn2c1N | 22.5% (inactive) |
| Cl/C(=N\Nc1ccccc1)c1ccccc1 | 101% (inactive) |
| O=C(c1ccccc1)N1N=C(c2ccccc2)CC1c1nnc2n(Cc3ccccc3)c(=O)c3c4c(sc3n12)CCCC4 (stereo not given) | 97.7% (inactive) |
| O=C1CCc2c(sc3[nH]c(=S)n(-c4cc(C(F)(F)F)cc(C(F)(F)F)c4)c(=O)c23)C1 | -14.2% (active) |
| COCCN1CCN(Cc2ccc(-c3n[nH]c4c3C(=O)c3c(NC(=O)NN5CCOCC5)cccc3-4)cc2)CC1 | -36.9% (active) |
| CCCCCCCC/C=C\CCCCCCCC(=O)OCCCCCC | 93.6% (inactive) |
| COc1ccc2c3ccnc(C(F)(F)F)c3n(CCCCN)c2c1 | 53.8% (inactive) |
| O=C1C(Cl)=C(Nc2ccc(S(=O)(=O)c3ccc(NC4=C(Cl)C(=O)c5ccccc5C4=O)cc3)cc2)C(=O)c2ccccc21 | 32.7% (inactive) |
| NNC(=O)CNc1ccc2ccccc2c1 | 84.8% (inactive) |
| Cc1ncc(C(=O)Nc2ccc(CN3CCN(C)CC3)c(C(F)(F)F)c2)cc1C#Cc1cnc(N)c2ccc(C#N)cc12 | 13.2% (inactive) |

| SMILES | growth |
| --- | --- |
| COc1c(O)c2c3c(c1OC)-c1ccccc1CC3N(S(=O)(=O)c1ccc(C)cc1)CC2 (stereo not given) | 5.73% (active) |
| COC(c1ccccc1)(c1ccccc1)c1ccccc1 | 111% (inactive) |
| Nc1nc(Nc2ccccc2SSc2ccccc2Nc2nc(N)nc(C(Cl)(Cl)Cl)n2)nc(C(Cl)(Cl)Cl)n1 | 11.5% (inactive) |
| COc1cc2c(cc1OC)C(=O)/C(=C/c1cccc(OCC(=O)c3ccccc3)c1)C2 | 89.8% (inactive) |
| c1ccc(-c2nc(N3CCCNCC3)c3nc(-c4ccccc4)oc3n2)cc1 | -34.6% (active) |
| CN(C)c1ccc(/C=C2/C=C(c3ccccc3)OC2=O)cc1 | 4.38% (active) |
| CCC(C)(C)C(=O)O[C@H]1C[C@@H](C)C=C2C=C[C@H](C)[C@H](CC[C@@H]3C[C@@H](O)CC(=O)O3)[C@H]21 | 77.1% (inactive) |
| Nc1ccn(C2CC(N)C(CO)O2)c(=O)n1 (stereo not given) | 84.6% (inactive) |
| CC(C)C1=NOC(=O)C1=Cc1cn(-c2ccco2)nc1-c1ccccc1 | 3.89% (active) |
| C=C1C(=O)O[C@H]2[C@H]1CC/C(COC(=O)NCc1ccc(Cn3c(=O)sn(-c4ccccc4)c3=O)cc1)=C\CC[C@@]1(C)O[C@@H]21 | -25.2% (active) |
| CN1CCN(Cc2ccc(NC(=O)c3cncc(C#Cc4cncc5ncccc45)c3)cc2C(F)(F)F)CC1 | -3.29% (active) |
| O=[N+]([O-])c1ccc(Oc2cccc3c(Oc4ccc([N+](=O)[O-])cc4[N+](=O)[O-])cccc23)c([N+](=O)[O-])c1 | 99.9% (inactive) |
| O=C1Nc2cc(-c3ccc(NS(=O)(=O)c4ccccc4)cc3)ccc2/C1=C/c1ccc[nH]1 | 95.7% (inactive) |
| COc1cccc(OC)c1C(=O)N[C@@H]1C(=O)N2[C@@H]1SC(C)(C)[C@@H]2C(=O)O | 94.3% (inactive) |
| c1nc2ccc(-c3cc4ccc5[nH]ncc5c4c4c3CCCC4)cc2[nH]1 | 30.9% (inactive) |
| O=C(CCN1CCCC1)Nc1ccc2c(Nc3ccc(Br)cc3)c3ccccc3nc2c1 | -54.6% (active) |
| CCCCCCCCOc1ccc(/C=N/Nc2cc(C)nc3ccc(Br)cc23)cc1 | 60.4% (inactive) |
| COc1cc2nc3sc(C(=O)Nc4ccc(C(=O)OC(C)C)cc4)c(C(=O)Nc4ccc(Cl)cc4C)n3c(=O)c2cc1OC | 90.2% (inactive) |
| CCN(CCCNC(=O)Cc1cc(=O)oc2cc(N(C)C)ccc12)CCNc1ccnc2cc(Cl)ccc12 | 76.6% (inactive) |
| CCN1C(=O)N(CC)C2C1NC(=S)N2/N=C/C=C/c1ccccc1OC (stereo not given) | -20.8% (active) |
